Screening results as filed in PubChem.
In the library only some 7.5% were active in any assay of this set; here they are far more common.
FLuc counter: counter-screen for miR-21 project: firefly luciferase inhibitors or activators. P08659. Potency, µM (highest dose often 57.5 µM), for the others: at the top dose activity change, negative = inhibition, usual class: inhibitors. 360,000 tested, 6.9% active. AID 588342. purified FLuc, Km substrates, luminescence inhibition;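 also: plate controls were vehicle for no effect and reference inhibitor for full effect; nearly all actives have a fitted effect of over 55% in size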
Target sequence (P08659 whole entry, looked up): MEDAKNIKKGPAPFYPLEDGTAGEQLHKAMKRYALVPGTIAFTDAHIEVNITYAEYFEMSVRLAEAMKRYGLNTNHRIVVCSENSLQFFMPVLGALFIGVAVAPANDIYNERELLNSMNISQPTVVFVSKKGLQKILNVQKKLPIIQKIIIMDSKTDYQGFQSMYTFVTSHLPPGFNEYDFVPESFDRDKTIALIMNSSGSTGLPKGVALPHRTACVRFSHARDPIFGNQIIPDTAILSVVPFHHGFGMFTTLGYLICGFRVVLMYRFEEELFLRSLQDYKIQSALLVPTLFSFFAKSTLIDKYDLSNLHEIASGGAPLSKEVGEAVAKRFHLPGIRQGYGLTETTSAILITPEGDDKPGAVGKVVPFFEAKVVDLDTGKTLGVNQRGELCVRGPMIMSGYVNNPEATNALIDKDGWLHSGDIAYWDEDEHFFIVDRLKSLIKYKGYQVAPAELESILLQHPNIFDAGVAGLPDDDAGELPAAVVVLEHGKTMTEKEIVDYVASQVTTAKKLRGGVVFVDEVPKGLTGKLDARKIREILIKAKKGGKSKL
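Purified P. pyralis luciferase, 10 nM final, with Km-level 10 uM D-luciferin and 10 uM ATP in 50 mM Tris acetate pH 7.5, 10 mM Mg acetate, 0.01% Tween-20, 0.05% BSA; 6-point qHTS titration about 60 µM downward; luminescence read.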
SMN2 splice enh: enhancers of SMN2 splice variant expression; AID 1458; 210,000 tested, 2.8% active; Potency, µM (titrated, usually from 46.1 µM), for inactives: at the highest dose activity change, positive = activation, usual class: activators; HEK293 SMN2-luciferase splicing reporter, luminescence, 30-36 h; also: % of control where 0% means no effect; nearly all actives have a fitted effect of over 55% in size
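HEK293 cells carry an SMN2 […]–luciferase reporter in which exon 7 inclusion puts luciferase in frame. Cells were plated 10-12 h before compound addition, then incubated 30-36 h at 37C. ONE-Glo luminescence was read; sodium butyrate at 4.5 mM final served as control.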
ELG1 genotoxic: genotoxicity induction in ELG1-luciferase HEK293T cells | 330,000 tested, 1.3% active | HEK293T ELG1-luciferase reporter, luminescence, 16 h | Potency, µM (highest dose often 46 µM), inactives show at the top dose activity change, positive = activation, actives largely listed as activators; also: % of control where 0% means no effect; nearly all actives have a fitted effect of over 60% in size
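HEK293T cells expressing luciferase-tagged ELG1 were treated with compound or DMSO for 16 hr at 37°C. Luciferase activity was then read after 30 min with ONE-Glo at room temperature; rising signal flags genetic stress.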
Luc counter: blocks Kinase-Glo luciferase, a counter-screen artifact; AID 1379; Potency, µM (highest dose often 38.3 µM), for inactives: at the highest dose activity change, negative = inhibition, usual class: inhibitors; Q27757; Kinase-Glo luciferase, ATP luminescence, 8 min; 200,000 tested, 0.28% active; also: % is scaled to controls: 0 for no effect and ±100 for the full control effect; nearly all actives have a fitted effect of over 60% in size
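Compound is pinned into ATP-containing buffer (10 uM ATP, imidazole pH 7.2, 7 mM MgCl2). Kinase-Glo luciferase reagent is then added. Light output is recorded following an 8-min room-temperature incubation.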
NPC1 prom act: activates the NPC1 promoter; Huh7 NPC1 promoter luciferase reporter, 24 h; Potency, µM (highest dose often 9.22 µM), for the others: at the highest dose activation, actives largely listed as activators; 320,000 tested, 2.4% active; AID 485313; also: % of control where 0% means no effect; nearly all actives have a fitted effect of over 60% in size
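Stably transfected Huh7 (NPC1 promoter→luciferase), 1500 cells/well in Opti-MEM + 10% FBS, 2 h settle, then compound 24 h at 37 °C. Luminescence after 10 min with Amplite reagent.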
Rab9 promoter act: activates the Rab9 promoter | Huh7 Rab9 promoter-luciferase reporter, luminescence, 24 h | Potency, µM (highest dose often 9.22 µM), for inactives: at the top dose activation, negative = inhibition, hits mostly activators | AID 485297 | 320,000 tested, 2.8% active; also: % of control where 0% means no effect; nearly all actives have a fitted effect of over 60% in size
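Using Huh7 cells stably transfected with Rab9 promoter–luciferase, compounds were incubated 24 h at 37 °C, 5% CO2; luciferase luminescence was read 10 min after reagent addition.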
The depositor's hits bear a star; ? = inconclusive; . = no result shown; [ ] = dose if it differs, or a comment. Calls follow the shape of the dose curve; as a rule, active = well fitted curve in the direction sought with a large enough effect; inconclusive = small, poorly fitted or top-dose-only effect, or another doubt; inactive = no such curve, though single readings can be large; an effect the other way counts as inactive or inconclusive. Potency is read from the fitted curve at half-maximal effect.

SMILES	FLuc counter	SMN2 splice enh	ELG1 genotoxic	Luc counter	NPC1 prom act	Rab9 promoter act
CCN(CC)c1ccc2c(O)cc(=O)oc2c1	12µM*	7.1%	2.8%	3.1%	-0.2%	1.1%
CCCCC(=O)OCc1c(-c2cccc(OC)c2)ncc2ccccc12	6.0%	.	-2.2%	.	1.4%	-13.2%
CCn1c(-c2ccc(N(C)C)cc2)nc2ccccc21	0.849µM*	12.6µM*	1.6%	-10.8%	?	?
COCCCNc1nc2c(c(=O)n(Cc3ccccc3)c(=O)n2C)n1C	1.3%	-4.4%	.	.	.	.
O=C(Nc1ccc2c(c1)OCCO2)c1cccc(C(=O)Nc2ccc3c(c2)OCCO3)c1	6.75µM*	.	13.8%	.	3.98µM*	16.5%[1.84 µM]
O=C(CSc1ncccc1C(=O)O)c1ccccc1F	?	8.6%	3.1%	-4.9%	9.7%	20.5%
S=C(Nc1ccc(Br)cc1)Nc1ccc2c(c1)OCCO2	12µM*	.	?	.	?	?
Cc1cccc(-c2nc3cc([N+](=O)[O-])ccc3o2)c1	1.69µM*	15.8µM*	16.4µM*	-28.6%	3.55µM*	1.58µM*
CCOc1ccccc1C(=O)Nc1ccc(S(=O)(=O)N2CCOCC2)cc1	6.0%	1.8%	2.1%	-0.8%	-1.2%	1.8%
COc1ccc(S(=O)(=O)c2nnn(-c3ccc(C(C)C)cc3)c2C)cc1	1.8%	-13.5%	.	.	.	.
COC(=O)c1c(C)sc(-c2c(-c3ccc(F)cc3)[nH]c3[nH]c(=O)[nH]c(=O)c23)c1O	-17.9%	.	.	.	.	.
Cn1c(=O)n(C)c2cc(N3CCCCC3)c(NC(=O)c3c(F)cccc3F)cc21	-0.8%	-7.9%	.	.	.	.
O=C(c1cc(-c2cccc3ccccc23)nc2ccccc12)N1CCN(CCO)CC1	.	.	-3.7%	.	.	.
O=c1c(C=NCc2cccnc2)c(C(F)(F)F)[nH]n1-c1nc2ccccc2s1	1.9%	.	-5.6%	-6.1%	-1.9%	1.1%
Cc1ccc(SCC(=O)NCC2CCCO2)cc1 (configuration not stated)	-5.9%	.	3.8%	1.6%	3.9%	6.4%
O=C(N/N=C/C(Cl)=C\c1ccccc1)c1ccco1	4.78µM*	.	?	.	2.51µM*	2.51µM*
COc1ccccc1OCC(=O)Nc1ccc(-c2nnc(-c3ccco3)o2)cc1	0.7%	5.62µM*	3.8%	-4.1%	10.3%	21.2%
Cc1ccc(NC(=O)C(=O)NCCOc2ccc(Cl)cc2)c(C)c1	0.1%	-15.7%	0.6%	0.6%	-3.2%	1.8%
CC(Cc1cccs1)NC(=S)Nc1ccccc1 (configuration not stated)	-16.4%	-28.0%	1.5%	-1.6%	2.1%	-8.7%
Cc1cccc(-n2ncc3c2CCCC3NC(=O)CCCN2CCCCC2=O)c1C (configuration not stated)	-0.8%	.	-12.1%	.	-1.6%	-2.6%
COc1ccc(/C=C/C(=O)NC(=S)N2CCN(c3ccccn3)CC2)cc1	13.5µM*	.	10.3%	.	5.9%	0.0%
O=C(Nc1ccccc1C(=O)O)c1ccc(Cl)c(S(=O)(=O)N2CCOCC2)c1	6.75µM*	-10.4%	-6.8%	-4.1%	14.4%	25.9%
O=[N+]([O-])c1cccc(-c2nc(NCc3ccccc3)c3ccccc3n2)c1	0.0%	-15.9%	1.9%	1.3%	-2.9%	13.6%
NC(=O)c1c(NC(=O)CS(=O)(=O)c2ccc(Cl)cc2)sc2c1CCCCC2	-15.4%	.	.	.	.	.
Cc1cccnc1NC(=O)NC(=O)c1ccc(C(C)(C)C)s1	5.36µM*	.	?	.	?	2.24µM*
SMILES	FLuc counter	SMN2 splice enh	ELG1 genotoxic	Luc counter	NPC1 prom act	Rab9 promoter act
CN1CCN(C(=O)CSc2nc3ccc(NC(=O)c4ccccc4F)cc3s2)CC1	19µM*	.	2.1%	.	16.9%	14.9%
Cc1cc(=O)[nH]c2c1c(-c1ccccc1)nn2C	2.0%	.	5.4%	.	-3.2%	-5.8%
CCOc1ccc(C(=O)Nc2ccc(S(=O)(=O)N3CCOCC3)cc2)cc1OCC	0.0%	-5.8%	3.1%	-5.3%	15.2%	0.7%
COc1cc(/C=N/Nc2cc(C)nc(N)n2)ccc1O	9.53µM*	.	?	.	2.4%	-3.7%
CCCOc1cccc(-c2cc(C(=O)NNC(=S)NCC)c3ccccc3n2)c1	0.757µM*	21.4%	27.0%	-6.2%	21.0%	?
Cc1ccc(OCC(=O)Nc2ccc(Cl)c(-c3nc4ncccc4o3)c2)c(C)c1	-22.9%	.	.	.	.	.
COc1ccccc1N=Nc1nc(-c2ccccc2)c(-c2ccccc2)[nH]1	12µM*	0.3%	-6.9%	-3.4%	-2.9%	0.1%
CC1=NN(c2cccc(C(=O)O)c2)C(=O)/C1=C\C=C/c1ccccc1	2.39µM*	9.7%	-8.6%	-2.3%	-5.0%	-2.7%
O=C(N/N=C/c1cccnc1)c1cc(-c2ccc(Br)cc2)nc2ccccc12	6.75µM*	.	-3.6%	.	-15.7%	-0.3%
Cc1ccc(NC(=O)c2cnn(-c3ccccc3)c2C)cc1C	0.338µM*	.	?	.	0.398µM*	0.631µM*
O=C(Nc1ccc(S(=O)(=O)N(Cc2ccccc2)c2ccccc2)cc1)c1ccc([N+](=O)[O-])cc1	-1.0%	.	.	.	.	.
O/N=C/c1cc(Br)ccc1OCc1cccc(F)c1	?	-17.2%	-0.6%	0.2%	2.6%	2.7%
Cn1c(SCC(=O)N2CCOCC2)nnc1-c1cccc(NC(=O)c2ccccc2F)c1	1.3%	10.0%	2.0%	-2.2%	-0.8%	-1.2%
CN1CCc2nc(NC(=O)c3cccc(S(=O)(=O)N4CCc5ccccc54)c3)sc2C1	-10.8%	6.0%	2.8%	1.2%	0.2%	-2.6%
Cc1cc(/C=C2\SC(=S)NC2=O)c(C)[nH]1	10.7µM*	19.0%	?	2.2%	7.8%	9.2%
CN(C)c1ccc(-c2nc3ccccc3n2C)cc1	0.269µM*	0.631µM*	?	10µM*	0.316µM*	0.224µM*
CC(Cc1cccs1)NC(=O)Nc1ccc(Cl)cc1 (configuration not stated)	12µM*	14.4%	5.62µM*	-4.8%	?	?
COc1ccc2oc(C(=O)Nc3ccc(C)cn3)c(C)c2c1	1.9µM*	.	5.8µM*	.	2.51µM*	3.16µM*
CCOC(=O)c1sc(Nc2ccc(Br)cc2)nc1C	19µM*	.	7.8%	.	15.5%	16.6%
COC(=O)CC1C(=O)NCCN1C(=O)CSc1nnc(Nc2ccc(OC)cc2)s1 (configuration not stated)	21.3µM*	.	6.0%	?	6.3%	1.5%
CC(C)c1ccc(NC(=O)CSc2n[nH]c(=O)n2-c2cccnc2)cc1	-0.3%	.	-3.4%	.	1.7%	-3.7%
COc1ccc(OC)c(N/C(C)=C/C(=O)c2ccncc2)c1	1.6%	.	-11.0%	.	-5.5%	6.0%
S=C(c1ccc(-c2cccc(Cl)c2)o1)N1CCCCC1	2.69µM*	11.2µM*	?	-0.4%	3.55µM*	2.51µM*
COc1ccc(C(=O)/C=C/Nc2ccc(NC(C)=O)cc2)cc1OC	?	-0.5%	3.8%	-0.8%	-4.3%	-4.7%
FC(F)Oc1ccccc1/C=N/Nc1nc2ccccc2o1	?	.	19.0%	.	?	3.98µM*
Cc1cccc(C(=O)NC(=O)Nc2ccc(-n3nc(C(F)(F)F)cc3C(F)(F)F)cc2)c1	2.3%	3.4%	.	.	.	.
O=C(Nc1nnc(C(F)(F)F)s1)c1ccc(Br)s1	8.49µM*	?	11.4%	-0.4%	?	12.2%
